# Assay results taken from PubChem BioAssay.
# A number with no mark means an inactive call. For some assays here: Results with a measured potency or affinity are listed apart. Activity calls are given as the source filed them. Unless noted, no rule for the calls is given here.
# Key:
# [1] = antimalarial activity against Dd2 strain (AID 2302;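 active = growth inhibition above 50% at the single 2 µM test dose, taken to imply half-maximal potency below 2 µM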;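 also: 0% = DMSO untreated growth and 100% = chloroquine plus artemisinin killed control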); conditions: P. falciparum Dd2 in RBCs, LDH growth readout, 72 h; at 2 µM; active compounds read high
# [2] = HepG2 cytotoxicity, primary screen, cytotoxicity control for P. falciparum antimalarial project, cell-based, ATP luminescence (AID 2303;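 active = inhibition above 50%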;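 also: 0% = DMSO wells and 100% = digitonin-killed cells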); conditions: HepG2 viability, 24-48 h, at 10 µM, active compounds read high
# [3] = biological target: L-lactate dehydrogenase (Plasmodium falciparum (isolate CDC / Honduras)) (UniProt Q27743); assay: PfLDH activity inhibition – cell lysate, 3D7 strain, counter-screen for P. falciparum growth inhibition project (AID 2304);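 also: 0% = vehicle and 100% = reference inhibitor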; conditions: P. falciparum 3D7 crude extract, LDH APAD/NBT absorbance; at 2 µM; active compounds read high
# [4] = inhibition of 3D7 malaria parasite growth – strain 3D7 (AID 2306);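 also: 0% = DMSO wells and 100% = chloroquine plus artemisinin control wells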; conditions: P. falciparum 3D7 erythrocytic growth, LDH absorbance, 72 h; at 2 µM; active compounds read high
# [5] = biological target: Calcium-dependent protein kinase 1 (Plasmodium falciparum (isolate 3D7)) (UniProt P62344); assay: PfCDPK1 kinase inhibitors, biochemical, TCAMS library (AID 1159585; cut-off not given, nearly all actives have IC50 up to about 0.98 µM;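 also: inhibitors leave more ATP so luminescence rises with inhibition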); conditions: recombinant PfCDPK1, Kinase-Glo ATP depletion luminescence
# [6] = biological target: Plasmodium falciparum protein kinase 6 (PK6, PF3D7_1337100) (UniProt Q8IDW1); assay: PfPK6 kinase inhibitors, biochemical, TCAMS library (AID 1159586); conditions: recombinant PfPK6, Kinase-Glo ATP depletion luminescence
# [7] = biological target: Protein kinase 7 (PK7), Plasmodium falciparum 3D7 (PF3D7_0213400) (UniProt Q7YTF7); assay: inhibition of Plasmodium PK7 catalytic activity – biochemical, TCAMS antimalarial set, Kinase-Glo luminescence (AID 1159587); conditions: recombinant PfPK7, Kinase-Glo ATP depletion luminescence
# [8] = biological target: Calcium-dependent protein kinase 4 (Plasmodium falciparum (isolate 3D7)) (UniProt Q8IBS5); assay: PfCDPK4 kinase inhibitors, biochemical, TCAMS library (AID 1159588; cut-off not given, nearly all actives have IC50 up to about 0.91 µM); conditions: recombinant PfCDPK4, Kinase-Glo ATP depletion luminescence
# Sequence of Calcium-dependent protein kinase 4 (Plasmodium falciparum (isolate 3D7)) (Q8IBS5 whole entry, looked up): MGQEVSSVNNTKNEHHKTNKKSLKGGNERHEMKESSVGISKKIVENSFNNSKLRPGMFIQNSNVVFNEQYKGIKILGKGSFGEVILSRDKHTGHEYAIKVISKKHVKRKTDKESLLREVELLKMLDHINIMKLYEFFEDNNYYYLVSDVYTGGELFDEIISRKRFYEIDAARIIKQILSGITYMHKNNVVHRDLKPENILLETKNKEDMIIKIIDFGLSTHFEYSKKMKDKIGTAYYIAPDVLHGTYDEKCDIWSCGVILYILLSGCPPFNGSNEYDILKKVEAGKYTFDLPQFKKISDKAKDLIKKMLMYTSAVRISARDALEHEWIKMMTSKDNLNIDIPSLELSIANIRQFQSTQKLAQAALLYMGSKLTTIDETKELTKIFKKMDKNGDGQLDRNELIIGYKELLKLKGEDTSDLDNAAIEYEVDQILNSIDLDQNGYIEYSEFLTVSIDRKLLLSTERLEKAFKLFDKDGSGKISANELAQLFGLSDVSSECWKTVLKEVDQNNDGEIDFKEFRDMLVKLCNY
# Sequence of Calcium-dependent protein kinase 1 (Plasmodium falciparum (isolate 3D7)) (P62344 whole entry, looked up): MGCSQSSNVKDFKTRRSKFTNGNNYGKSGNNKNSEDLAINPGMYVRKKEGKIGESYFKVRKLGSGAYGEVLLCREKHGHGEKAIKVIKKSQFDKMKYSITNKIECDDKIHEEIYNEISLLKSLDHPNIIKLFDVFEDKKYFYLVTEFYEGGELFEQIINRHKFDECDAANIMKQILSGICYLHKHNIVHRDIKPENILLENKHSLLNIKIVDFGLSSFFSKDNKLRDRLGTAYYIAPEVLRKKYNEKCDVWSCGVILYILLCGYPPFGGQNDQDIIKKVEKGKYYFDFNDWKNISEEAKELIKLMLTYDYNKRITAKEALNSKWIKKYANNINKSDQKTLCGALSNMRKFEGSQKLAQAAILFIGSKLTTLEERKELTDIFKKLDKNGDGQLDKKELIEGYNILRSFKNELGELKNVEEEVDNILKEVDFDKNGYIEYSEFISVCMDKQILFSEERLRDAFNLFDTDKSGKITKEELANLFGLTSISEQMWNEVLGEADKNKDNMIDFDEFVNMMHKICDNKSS
# Sequence of L-lactate dehydrogenase (Plasmodium falciparum (isolate CDC / Honduras)) (Q27743 whole entry, looked up): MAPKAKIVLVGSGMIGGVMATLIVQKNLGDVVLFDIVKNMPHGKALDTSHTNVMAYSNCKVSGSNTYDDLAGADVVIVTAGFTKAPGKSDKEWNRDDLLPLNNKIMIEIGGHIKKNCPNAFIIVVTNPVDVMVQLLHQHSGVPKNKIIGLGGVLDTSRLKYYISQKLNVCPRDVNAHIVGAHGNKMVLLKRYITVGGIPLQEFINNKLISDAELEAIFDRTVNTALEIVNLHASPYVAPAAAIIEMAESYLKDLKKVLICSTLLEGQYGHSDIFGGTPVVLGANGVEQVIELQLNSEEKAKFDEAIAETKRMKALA
# Sequence of Protein kinase 7 (PK7), Plasmodium falciparum 3D7 (PF3D7_0213400) (Q7YTF7 1-343): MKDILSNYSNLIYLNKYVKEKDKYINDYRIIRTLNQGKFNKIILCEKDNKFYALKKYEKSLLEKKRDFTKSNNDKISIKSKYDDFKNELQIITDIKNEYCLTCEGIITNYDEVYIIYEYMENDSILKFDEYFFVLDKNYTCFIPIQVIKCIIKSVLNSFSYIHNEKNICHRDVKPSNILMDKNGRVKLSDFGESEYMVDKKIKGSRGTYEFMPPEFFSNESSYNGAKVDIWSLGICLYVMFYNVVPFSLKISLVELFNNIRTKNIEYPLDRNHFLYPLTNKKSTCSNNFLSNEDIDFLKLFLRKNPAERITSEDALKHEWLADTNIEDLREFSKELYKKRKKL
# Sequence of Plasmodium falciparum protein kinase 6 (PK6, PF3D7_1337100) (Q8IDW1 1-305): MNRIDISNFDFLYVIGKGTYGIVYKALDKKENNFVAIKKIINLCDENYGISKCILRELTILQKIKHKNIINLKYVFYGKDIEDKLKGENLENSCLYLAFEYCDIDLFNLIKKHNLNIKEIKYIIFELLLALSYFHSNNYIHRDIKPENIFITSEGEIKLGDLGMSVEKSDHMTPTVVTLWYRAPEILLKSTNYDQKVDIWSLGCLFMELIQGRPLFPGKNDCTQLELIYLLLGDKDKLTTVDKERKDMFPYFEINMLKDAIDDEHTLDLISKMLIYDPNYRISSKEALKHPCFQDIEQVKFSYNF
SMILES,growth inhibition [1],inhibition [2],inhibition [3],growth inhibition [4],outcome [5],outcome [6],outcome [7],outcome [8]
Cc1ccccc1C1CCN(C2CCC(NC(=O)/C=C/c3cc(F)cc(F)c3)CC2)CC1 (stereo not given),33%,53% (active),3%,99% (active),inactive,inactive,inactive,inactive
Cc1cc(N(C)C)nc(Nc2ccc(NC(=O)c3ccc(F)cc3)cc2)n1,21%,8%,-3%,100% (active),inactive,inactive,inactive,inactive
c1ccc(CN2CCCN(c3ccc4c(c3)CCN(Cc3ccc(-c5ncc[nH]5)cc3)CC4)CC2)cc1,73% (active),6%,2%,100% (active),inactive,inactive,inactive,inactive
CCOC(=O)c1ccc(NC(=O)N[C@@H](Cc2ccccc2)C(=O)NC2CCN(Cc3ccc(O)c(OC)c3)C2)cc1 (stereo not given in full),0%,-1%,-2%,88% (active),inactive,inactive,inactive,inactive
CCCOc1ccc(CCCON2C(N)=NC(N)=NC2(C)C)cc1,94% (active),65% (active),0%,95% (active),inactive,inactive,inactive,inactive
CC(C)c1ccc(Nc2nc(NCCc3cnc[nH]3)nc(NCc3ccccc3)n2)cc1,2%,1%,-2%,98% (active),inactive,inactive,inactive,inactive
Cc1ccc(NC(=O)c2ccc3ncccc3c2)cc1OC1CCN(Cc2ccc(F)cc2)C1 (stereo not given),28%,11%,3%,83% (active),inactive,inactive,inactive,inactive
O=C(COc1cccc([N+](=O)[O-])c1)Nc1ccc(-c2nc3ccccc3[nH]2)cc1,5%,12%,7%,99% (active),inactive,inactive,inactive,inactive
COc1cc2c(cc1NS(=O)(=O)c1ccc(OCc3ccc(Br)cc3)cc1)CCN(C1CCC1)CC2,30%,36%,2%,94% (active),inactive,inactive,inactive,inactive
O=C(NCc1ccco1)c1ccc(S(=O)(=O)c2ccc(Cl)cc2)cc1,95% (active),6%,-3%,97% (active),inactive,inactive,inactive,inactive
O=[N+]([O-])c1ccc(C=NNc2nc3ccccc3[nH]2)cc1,98% (active),11%,-6%,101% (active),inactive,inactive,inactive,inactive
CCCCCCCN(Cc1ccc(OC(C)(C)C(=O)OCC)cc1)C(=O)Nc1ccccc1OCC,94% (active),-5%,-3%,93% (active),inactive,inactive,inactive,inactive
CCC1(C)N=C(N)N=C(N)N1c1ccc(Cl)cc1 (stereo not given),-1%,7%,-3%,95% (active),inactive,inactive,inactive,inactive
COc1ccc2c(NN=Cc3cccc([N+](=O)[O-])c3)cc(C)nc2c1,97% (active),18%,-6%,101% (active),inactive,inactive,inactive,inactive
Cc1[nH]n(-c2cccc(C(F)(F)F)c2)c(=O)c1-c1ccc(Cl)cc1,25%,7%,-4%,98% (active),inactive,inactive,inactive,inactive
COc1cc(C(=O)NC2CCN(Cc3ccccc3)CC2)ccc1-c1nc2c(Cl)cc(C(F)(F)F)cc2[nH]1,56% (active),7%,1%,103% (active),inactive,inactive,inactive,inactive
Nc1ccc(-c2nc3c(ccc4ccccc43)[nH]2)cc1,51% (active),-21%,-1%,84% (active),inactive,inactive,inactive,inactive
CCOC(=O)C(Oc1ccc2ccccc2c1)C(=O)OCC,0%,8%,-4%,98% (active),inactive,inactive,inactive,inactive
COc1ccc(NC(=O)Nc2ccc(-c3ccncc3)c(C(F)(F)F)c2)cc1N1CCN(C)CC1,62% (active),5%,2%,101% (active),inactive,inactive,inactive,inactive
Cc1cccc2[nH]c(-c3ccc(-c4ccc(CN5CCN(CC6CCCN(C)C6)CC5)cc4)cc3)nc12 (stereo not given),99% (active),91% (active),-7%,101% (active),inactive,inactive,inactive,inactive

SMILES,growth inhibition [1],inhibition [2],inhibition [3],growth inhibition [4],outcome [5],outcome [6],outcome [7],outcome [8]
COc1ccc2c(NN=Cc3ccc(F)cc3)cc(C)nc2c1,99% (active),4%,-3%,101% (active),inactive,inactive,inactive,inactive
Cc1[nH]cc(Br)c(=O)c1-c1ccc(Oc2ccccc2)cc1,96% (active),-5%,-6%,97% (active),inactive,inactive,inactive,inactive
O=C(NCC1CCC(CNCCCc2ccccc2)CC1)Nc1ccc(Cl)c(Cl)c1 (stereo not given),2%,26%,-6%,99% (active),inactive,inactive,inactive,inactive
O=C(Nc1ccc(OC(F)(F)F)cc1)NC1CCN(c2ccnc3ccccc23)CC1,40%,40%,-7%,101% (active),inactive,inactive,inactive,inactive
O=C(/C=C/c1cccc(Cl)c1)NCCCCCN1CCC(c2c[nH]c3ccccc23)CC1,17%,46%,-2%,89% (active),inactive,inactive,inactive,inactive
Cc1ccc(NC(=O)c2cc([N+](=O)[O-])ccc2NCc2cccnc2)cc1Cl,58% (active),9%,-5%,86% (active),inactive,inactive,inactive,inactive
CCc1ccc(C2=Nn3c(nnc3-c3cccs3)SC2)cc1,20%,9%,0%,93% (active),inactive,inactive,inactive,inactive
CN1CCCN(Cc2cccc(-c3cccc(NC(=O)c4cccc(Cl)c4)c3)c2)CC1,20%,17%,-4%,96% (active),inactive,inactive,inactive,inactive
Cc1cc(CNC(=O)[C@H](CC2CCCCC2)Nc2ccc(C#N)c3ccccc23)c(C(F)(F)F)o1,55% (active),13%,3%,87% (active),inactive,inactive,inactive,inactive
NC1CCCN(Cc2ccc(-c3ccc(-c4nc5ccc(F)cc5[nH]4)s3)cc2)C1 (stereo not given),98% (active),40%,1%,100% (active),inactive,inactive,inactive,inactive
CCCNCc1ccc(-c2ccc(CN(Cc3ccc4c(c3)OCO4)C(=O)[C@H]3CCCO3)cc2)nc1,39%,18%,-3%,90% (active),inactive,inactive,inactive,inactive
CC12CN3CC(C)(CN(C1)C3c1cc(Br)ccc1O)C2O (stereo not given),2%,5%,-3%,98% (active),inactive,inactive,inactive,inactive
O=C(Nc1cccc(-c2ccc(-c3nc4ccc(F)cc4[nH]3)cc2)c1)c1ccoc1,6%,39%,-7%,85% (active),inactive,inactive,inactive,inactive
O=c1cc(NCCCNCc2ccc(Cl)c(Cl)c2)[nH]c2ccc(Cl)cc12,54% (active),11%,1%,101% (active),inactive,inactive,inactive,inactive
COc1ccc2nccc([C@@H](O)CN3CCC(NC(=O)Cc4cccc5c(Br)cccc45)CC3)c2c1,34%,15%,-3%,99% (active),inactive,inactive,inactive,inactive
CC(=O)N1N=C(c2ccc(F)cc2)Sc2c1nc(-c1ccccc1)n2C(C)=O,67% (active),-11%,-1%,99% (active),inactive,inactive,inactive,inactive
CN1CCN(c2cc(NC(=O)c3ccc(-c4ccc(C#N)cc4)cc3)ccc2Cl)CC1,94% (active),29%,-5%,101% (active),inactive,inactive,inactive,inactive
COc1ccc(Cl)cc1N1CCN(CCCNC(=O)c2ccc(-c3nc4ccc(C(F)(F)F)cc4[nH]3)c(C)c2)CC1,14%,6%,-2%,95% (active),inactive,inactive,inactive,inactive
CC(C)(C)c1ccc(O)c(CNC2CCCCC2)c1,98% (active),5%,-2%,100% (active),inactive,inactive,inactive,inactive
O=C(CN1CCN(S(=O)(=O)C=Cc2ccccc2)CC1)Nc1cc(C(F)(F)F)ccc1Cl,63% (active),23%,5%,96% (active),inactive,inactive,inactive,inactive
